Key:
[1] = biological target: Protein kinase C gamma type (Homo sapiens) (UniProt P05129); details: at 1 µM;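 also: each value is an averaged percent inhibition of the enzyme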
[2] = biological target: T1, Protein kinase C iota type (Homo sapiens) (UniProt P41743); details: at 0.1 µM
T1 sequence (whole entry): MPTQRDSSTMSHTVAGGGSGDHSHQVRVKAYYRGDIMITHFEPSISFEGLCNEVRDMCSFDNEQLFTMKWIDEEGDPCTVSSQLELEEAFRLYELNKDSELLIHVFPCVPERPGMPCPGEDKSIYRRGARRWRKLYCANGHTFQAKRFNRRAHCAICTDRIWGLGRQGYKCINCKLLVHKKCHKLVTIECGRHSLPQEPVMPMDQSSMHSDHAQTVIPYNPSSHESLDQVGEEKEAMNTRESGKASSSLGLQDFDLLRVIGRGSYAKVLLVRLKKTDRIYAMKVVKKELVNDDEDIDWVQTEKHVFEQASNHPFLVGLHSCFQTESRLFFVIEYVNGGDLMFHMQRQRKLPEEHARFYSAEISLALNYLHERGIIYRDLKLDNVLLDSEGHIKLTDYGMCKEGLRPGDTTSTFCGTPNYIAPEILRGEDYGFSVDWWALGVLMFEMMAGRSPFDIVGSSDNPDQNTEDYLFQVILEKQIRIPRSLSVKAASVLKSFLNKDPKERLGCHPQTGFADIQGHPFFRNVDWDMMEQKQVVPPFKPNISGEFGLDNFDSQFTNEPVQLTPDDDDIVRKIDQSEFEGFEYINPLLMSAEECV

[3] = biological target: T1, Protein kinase C iota type (Homo sapiens); details: at 1 µM
[4] = biological target: Protein kinase C theta type (Homo sapiens) (UniProt Q04759); details: at 0.1 µM
Protein kinase C theta type (Homo sapiens), sequence (Q04759 whole entry, looked up): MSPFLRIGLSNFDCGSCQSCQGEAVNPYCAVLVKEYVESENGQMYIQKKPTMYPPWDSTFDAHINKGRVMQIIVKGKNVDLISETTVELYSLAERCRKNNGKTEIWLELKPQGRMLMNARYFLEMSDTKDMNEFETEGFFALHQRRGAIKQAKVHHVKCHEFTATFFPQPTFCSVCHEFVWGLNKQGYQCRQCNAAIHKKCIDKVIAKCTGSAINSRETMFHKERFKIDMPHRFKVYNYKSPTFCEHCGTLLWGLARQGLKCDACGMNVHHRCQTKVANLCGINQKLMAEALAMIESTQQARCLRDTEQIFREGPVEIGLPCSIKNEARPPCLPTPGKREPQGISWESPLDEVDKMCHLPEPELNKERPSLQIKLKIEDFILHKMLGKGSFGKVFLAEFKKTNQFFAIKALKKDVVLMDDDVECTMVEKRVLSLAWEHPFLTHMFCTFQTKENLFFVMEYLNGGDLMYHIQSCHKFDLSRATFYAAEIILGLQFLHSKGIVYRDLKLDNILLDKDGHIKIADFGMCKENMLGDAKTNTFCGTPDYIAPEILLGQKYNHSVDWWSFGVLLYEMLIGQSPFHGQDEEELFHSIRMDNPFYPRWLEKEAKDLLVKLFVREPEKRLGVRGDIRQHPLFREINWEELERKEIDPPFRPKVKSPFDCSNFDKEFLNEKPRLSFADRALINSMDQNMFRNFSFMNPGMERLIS

[5] = biological target: Protein kinase C theta type (Homo sapiens) (UniProt Q04759); details: at 1 µM
[6] = biological target: Protein kinase C beta type (Homo sapiens) (UniProt P05771); details: at 0.1 µM
Protein kinase C beta type (Homo sapiens), sequence (P05771 2-671 limits assumed): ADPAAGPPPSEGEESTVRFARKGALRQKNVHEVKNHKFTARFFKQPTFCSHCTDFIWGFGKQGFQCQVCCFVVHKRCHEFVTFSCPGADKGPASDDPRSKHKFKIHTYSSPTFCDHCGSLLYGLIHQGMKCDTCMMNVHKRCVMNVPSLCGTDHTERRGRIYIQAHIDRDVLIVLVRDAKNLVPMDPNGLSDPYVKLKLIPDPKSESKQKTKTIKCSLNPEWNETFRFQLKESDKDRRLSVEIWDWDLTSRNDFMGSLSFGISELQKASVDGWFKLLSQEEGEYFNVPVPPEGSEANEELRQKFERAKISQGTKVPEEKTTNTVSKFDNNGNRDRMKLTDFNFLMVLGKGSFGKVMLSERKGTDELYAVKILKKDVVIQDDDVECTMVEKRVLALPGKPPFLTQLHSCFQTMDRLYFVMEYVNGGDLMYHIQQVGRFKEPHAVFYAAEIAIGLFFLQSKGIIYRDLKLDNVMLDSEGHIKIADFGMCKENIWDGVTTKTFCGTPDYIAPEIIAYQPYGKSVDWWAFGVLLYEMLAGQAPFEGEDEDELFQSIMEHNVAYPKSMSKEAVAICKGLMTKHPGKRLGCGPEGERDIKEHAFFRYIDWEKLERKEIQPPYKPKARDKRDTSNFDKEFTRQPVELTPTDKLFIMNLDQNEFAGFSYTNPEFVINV

[7] = biological target: Protein kinase C beta type (Homo sapiens) (UniProt P05771); details: at 1 µM
[8] = biological target: T2, Serine/threonine-protein kinase D1 (Homo sapiens) (UniProt Q15139); details: at 0.1 µM
T2 sequence (whole entry): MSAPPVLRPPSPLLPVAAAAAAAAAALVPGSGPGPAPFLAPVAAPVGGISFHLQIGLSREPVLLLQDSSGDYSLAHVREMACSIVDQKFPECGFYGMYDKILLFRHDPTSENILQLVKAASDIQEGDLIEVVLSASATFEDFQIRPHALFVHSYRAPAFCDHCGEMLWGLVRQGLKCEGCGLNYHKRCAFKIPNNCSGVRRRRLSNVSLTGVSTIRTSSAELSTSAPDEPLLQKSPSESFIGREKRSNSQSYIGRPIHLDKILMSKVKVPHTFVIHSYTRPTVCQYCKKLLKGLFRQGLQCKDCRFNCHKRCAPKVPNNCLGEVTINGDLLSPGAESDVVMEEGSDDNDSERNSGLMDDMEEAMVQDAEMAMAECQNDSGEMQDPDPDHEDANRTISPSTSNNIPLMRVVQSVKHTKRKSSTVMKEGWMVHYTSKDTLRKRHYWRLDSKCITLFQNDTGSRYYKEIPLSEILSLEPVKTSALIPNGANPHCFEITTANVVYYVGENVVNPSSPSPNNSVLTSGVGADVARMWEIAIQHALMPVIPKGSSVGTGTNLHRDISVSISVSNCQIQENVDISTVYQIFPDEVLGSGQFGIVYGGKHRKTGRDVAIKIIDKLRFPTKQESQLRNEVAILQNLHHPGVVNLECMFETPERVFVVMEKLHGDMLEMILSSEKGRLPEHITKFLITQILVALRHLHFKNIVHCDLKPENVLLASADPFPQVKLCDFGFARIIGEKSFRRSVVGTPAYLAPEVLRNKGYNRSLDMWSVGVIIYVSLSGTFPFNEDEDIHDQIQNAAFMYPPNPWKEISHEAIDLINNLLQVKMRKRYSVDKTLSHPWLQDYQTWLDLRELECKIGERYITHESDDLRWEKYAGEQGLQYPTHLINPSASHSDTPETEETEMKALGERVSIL

[9] = biological target: T2, Serine/threonine-protein kinase D1 (Homo sapiens); details: at 1 µM
[10] = biological target: T3, Serine/threonine-protein kinase D2 (Homo sapiens) (UniProt Q9BZL6); details: at 0.1 µM
T3 sequence (whole entry): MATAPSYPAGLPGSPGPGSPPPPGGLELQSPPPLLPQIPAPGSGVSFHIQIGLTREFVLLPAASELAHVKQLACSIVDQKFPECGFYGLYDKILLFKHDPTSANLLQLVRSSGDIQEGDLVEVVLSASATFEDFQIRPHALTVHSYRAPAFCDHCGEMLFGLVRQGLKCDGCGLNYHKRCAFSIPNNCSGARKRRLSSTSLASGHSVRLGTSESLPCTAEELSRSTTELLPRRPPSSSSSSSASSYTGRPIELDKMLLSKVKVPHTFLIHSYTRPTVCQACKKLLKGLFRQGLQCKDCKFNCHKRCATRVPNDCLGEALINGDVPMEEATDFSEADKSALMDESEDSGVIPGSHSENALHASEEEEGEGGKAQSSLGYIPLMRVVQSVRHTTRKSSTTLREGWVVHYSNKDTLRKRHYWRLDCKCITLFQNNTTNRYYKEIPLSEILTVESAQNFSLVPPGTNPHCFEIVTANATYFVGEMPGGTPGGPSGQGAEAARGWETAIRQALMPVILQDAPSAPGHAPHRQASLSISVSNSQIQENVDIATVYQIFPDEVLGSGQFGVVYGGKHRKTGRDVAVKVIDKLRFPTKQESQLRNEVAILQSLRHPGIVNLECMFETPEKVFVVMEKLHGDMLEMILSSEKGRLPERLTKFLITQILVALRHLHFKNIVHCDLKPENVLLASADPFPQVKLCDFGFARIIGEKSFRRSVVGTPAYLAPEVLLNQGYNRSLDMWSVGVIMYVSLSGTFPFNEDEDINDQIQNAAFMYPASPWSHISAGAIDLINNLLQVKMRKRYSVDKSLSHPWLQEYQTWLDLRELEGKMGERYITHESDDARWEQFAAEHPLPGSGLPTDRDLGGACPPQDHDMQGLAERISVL

[11] = biological target: T3, Serine/threonine-protein kinase D2 (Homo sapiens); details: at 1 µM
[12] = biological target: T4, Serine/threonine-protein kinase D3 (Homo sapiens) (UniProt O94806); details: at 0.1 µM
T4 sequence (whole entry): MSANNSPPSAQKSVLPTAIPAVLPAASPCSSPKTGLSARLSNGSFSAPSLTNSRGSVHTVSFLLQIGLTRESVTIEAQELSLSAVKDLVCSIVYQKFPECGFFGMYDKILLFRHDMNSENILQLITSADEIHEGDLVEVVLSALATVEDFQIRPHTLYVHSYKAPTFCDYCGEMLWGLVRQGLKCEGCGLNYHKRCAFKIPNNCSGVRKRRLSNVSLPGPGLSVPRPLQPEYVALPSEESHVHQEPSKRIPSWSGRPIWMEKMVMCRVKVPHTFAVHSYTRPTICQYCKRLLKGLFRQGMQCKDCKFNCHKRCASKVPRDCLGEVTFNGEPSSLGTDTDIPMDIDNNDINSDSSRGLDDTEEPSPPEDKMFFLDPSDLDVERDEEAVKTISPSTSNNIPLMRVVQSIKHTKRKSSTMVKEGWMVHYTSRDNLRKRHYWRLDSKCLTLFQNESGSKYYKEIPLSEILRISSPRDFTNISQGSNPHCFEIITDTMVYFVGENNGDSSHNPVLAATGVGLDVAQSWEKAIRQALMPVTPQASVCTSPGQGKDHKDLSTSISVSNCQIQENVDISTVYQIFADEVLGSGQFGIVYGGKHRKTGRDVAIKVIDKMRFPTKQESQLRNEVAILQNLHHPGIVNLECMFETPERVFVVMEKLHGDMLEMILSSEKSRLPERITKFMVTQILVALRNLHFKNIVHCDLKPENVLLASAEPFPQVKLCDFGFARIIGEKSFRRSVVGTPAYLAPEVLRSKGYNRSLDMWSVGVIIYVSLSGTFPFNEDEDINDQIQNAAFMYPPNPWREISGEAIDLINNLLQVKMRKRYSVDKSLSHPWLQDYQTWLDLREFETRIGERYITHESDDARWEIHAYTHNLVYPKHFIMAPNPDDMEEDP

[13] = biological target: T4, Serine/threonine-protein kinase D3 (Homo sapiens); details: at 1 µM
[14] = biological target: T5, cGMP-dependent protein kinase 1 (Homo sapiens) (UniProt Q13976); details: at 0.1 µM
T5 sequence (whole entry): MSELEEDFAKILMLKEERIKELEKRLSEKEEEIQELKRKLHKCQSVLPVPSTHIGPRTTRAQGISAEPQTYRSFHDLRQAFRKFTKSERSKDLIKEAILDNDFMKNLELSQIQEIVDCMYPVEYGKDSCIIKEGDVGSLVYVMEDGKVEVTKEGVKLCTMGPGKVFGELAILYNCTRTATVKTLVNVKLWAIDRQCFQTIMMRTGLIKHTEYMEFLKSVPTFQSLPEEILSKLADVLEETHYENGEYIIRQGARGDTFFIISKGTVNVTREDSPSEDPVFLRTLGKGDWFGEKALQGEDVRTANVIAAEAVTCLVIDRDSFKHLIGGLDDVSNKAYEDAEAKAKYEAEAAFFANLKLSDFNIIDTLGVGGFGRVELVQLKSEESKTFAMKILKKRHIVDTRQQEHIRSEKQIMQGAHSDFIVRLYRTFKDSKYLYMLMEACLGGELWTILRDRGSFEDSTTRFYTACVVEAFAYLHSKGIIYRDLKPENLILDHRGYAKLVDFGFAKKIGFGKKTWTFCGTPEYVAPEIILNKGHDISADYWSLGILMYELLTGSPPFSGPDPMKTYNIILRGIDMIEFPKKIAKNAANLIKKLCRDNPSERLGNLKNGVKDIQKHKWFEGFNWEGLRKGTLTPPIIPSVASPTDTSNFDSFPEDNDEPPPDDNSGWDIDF

[15] = biological target: T5, cGMP-dependent protein kinase 1 (Homo sapiens); details: at 1 µM
[16] = biological target: T6, cGMP-dependent protein kinase 2 (Homo sapiens) (UniProt Q13237); details: at 0.1 µM
T6 sequence (whole entry): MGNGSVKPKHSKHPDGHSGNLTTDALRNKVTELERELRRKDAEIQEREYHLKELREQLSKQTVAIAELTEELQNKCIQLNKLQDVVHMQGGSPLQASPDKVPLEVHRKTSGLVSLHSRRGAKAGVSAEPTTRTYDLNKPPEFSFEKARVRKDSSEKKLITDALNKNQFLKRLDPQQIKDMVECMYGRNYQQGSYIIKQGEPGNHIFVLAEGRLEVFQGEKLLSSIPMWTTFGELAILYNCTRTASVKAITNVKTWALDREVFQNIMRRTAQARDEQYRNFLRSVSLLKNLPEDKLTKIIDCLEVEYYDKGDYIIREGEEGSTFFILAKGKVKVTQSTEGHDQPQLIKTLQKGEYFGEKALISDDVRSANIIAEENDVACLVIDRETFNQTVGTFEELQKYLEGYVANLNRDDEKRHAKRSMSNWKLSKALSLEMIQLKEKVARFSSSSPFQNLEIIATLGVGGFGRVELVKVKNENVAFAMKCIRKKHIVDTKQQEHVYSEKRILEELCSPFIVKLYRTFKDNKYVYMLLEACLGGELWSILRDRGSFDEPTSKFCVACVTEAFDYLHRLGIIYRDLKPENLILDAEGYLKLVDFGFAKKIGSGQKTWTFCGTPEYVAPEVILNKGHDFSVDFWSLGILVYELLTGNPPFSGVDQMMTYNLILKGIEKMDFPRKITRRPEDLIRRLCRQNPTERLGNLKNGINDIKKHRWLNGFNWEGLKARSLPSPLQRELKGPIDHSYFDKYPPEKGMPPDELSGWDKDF

[17] = biological target: T6, cGMP-dependent protein kinase 2 (Homo sapiens); details: at 1 µM
[18] = biological target: T7, cAMP-dependent protein kinase catalytic subunit PRKX (Homo sapiens) (UniProt P51817); details: at 0.1 µM
T7 sequence (whole entry): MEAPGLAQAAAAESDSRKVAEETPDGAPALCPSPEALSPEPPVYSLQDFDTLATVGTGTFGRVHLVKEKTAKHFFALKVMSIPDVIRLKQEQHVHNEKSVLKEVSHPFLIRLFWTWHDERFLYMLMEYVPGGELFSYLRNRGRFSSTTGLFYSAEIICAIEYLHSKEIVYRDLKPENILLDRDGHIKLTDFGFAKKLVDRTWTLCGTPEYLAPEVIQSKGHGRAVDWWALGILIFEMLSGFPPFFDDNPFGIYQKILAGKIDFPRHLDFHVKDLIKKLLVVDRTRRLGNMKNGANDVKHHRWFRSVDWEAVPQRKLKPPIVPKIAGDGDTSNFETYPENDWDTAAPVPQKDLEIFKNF

[19] = biological target: T7, cAMP-dependent protein kinase catalytic subunit PRKX (Homo sapiens); details: at 1 µM
[20] = biological target: Rho-associated protein kinase 1 (Homo sapiens) (UniProt Q13464); details: at 0.1 µM;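 also: values are mean percent inhibition of ROCK1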
Rho-associated protein kinase 1 (Homo sapiens), sequence (Q13464 2-1354 limits assumed): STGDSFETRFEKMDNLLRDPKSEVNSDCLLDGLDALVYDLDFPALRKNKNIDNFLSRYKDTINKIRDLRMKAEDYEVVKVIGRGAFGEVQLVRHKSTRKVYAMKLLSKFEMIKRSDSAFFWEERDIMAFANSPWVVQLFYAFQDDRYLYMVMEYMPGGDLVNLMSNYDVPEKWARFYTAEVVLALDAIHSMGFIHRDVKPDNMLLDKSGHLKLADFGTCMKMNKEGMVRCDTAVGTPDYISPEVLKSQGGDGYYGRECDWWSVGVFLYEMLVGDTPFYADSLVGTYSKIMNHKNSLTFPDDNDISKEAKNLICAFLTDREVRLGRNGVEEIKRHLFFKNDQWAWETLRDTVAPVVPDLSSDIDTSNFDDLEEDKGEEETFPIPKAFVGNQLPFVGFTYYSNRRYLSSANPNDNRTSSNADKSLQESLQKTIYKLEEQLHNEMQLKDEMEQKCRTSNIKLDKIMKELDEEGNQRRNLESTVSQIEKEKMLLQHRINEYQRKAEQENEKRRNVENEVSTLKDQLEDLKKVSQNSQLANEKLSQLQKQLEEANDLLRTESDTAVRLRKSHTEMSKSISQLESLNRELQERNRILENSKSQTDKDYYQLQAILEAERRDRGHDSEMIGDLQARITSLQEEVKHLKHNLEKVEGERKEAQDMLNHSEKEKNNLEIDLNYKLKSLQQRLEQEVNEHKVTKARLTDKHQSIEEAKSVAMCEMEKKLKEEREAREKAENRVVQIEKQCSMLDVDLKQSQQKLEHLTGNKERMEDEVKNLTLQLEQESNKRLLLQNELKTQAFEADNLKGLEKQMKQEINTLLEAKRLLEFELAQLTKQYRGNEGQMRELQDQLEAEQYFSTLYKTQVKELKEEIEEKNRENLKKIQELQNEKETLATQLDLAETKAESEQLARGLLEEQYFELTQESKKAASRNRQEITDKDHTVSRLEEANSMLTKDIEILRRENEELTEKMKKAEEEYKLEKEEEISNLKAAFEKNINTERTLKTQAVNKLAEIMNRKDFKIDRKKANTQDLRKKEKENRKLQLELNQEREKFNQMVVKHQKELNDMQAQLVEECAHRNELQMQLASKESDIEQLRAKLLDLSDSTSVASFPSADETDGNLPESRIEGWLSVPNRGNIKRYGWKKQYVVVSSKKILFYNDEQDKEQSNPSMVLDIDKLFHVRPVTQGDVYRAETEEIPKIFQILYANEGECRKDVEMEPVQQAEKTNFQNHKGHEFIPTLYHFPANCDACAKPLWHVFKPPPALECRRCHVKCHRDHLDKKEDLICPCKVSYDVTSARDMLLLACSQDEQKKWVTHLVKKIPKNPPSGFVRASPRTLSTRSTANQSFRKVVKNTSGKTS

Row | SMILES | inhibition [1] | inhibition [2] | inhibition [3] | inhibition [4] | inhibition [5] | inhibition [6] | inhibition [7] | inhibition [8] | inhibition [9] | inhibition [10] | inhibition [11] | inhibition [12] | inhibition [13] | inhibition [14] | inhibition [15] | inhibition [16] | inhibition [17] | inhibition [18] | inhibition [19] | inhibition [20]
1 | COc1ccc2cc(-c3c(-c4ccncc4)nc(-c4ccc(S(C)(=O)=O)cc4C)n3C)ccc2c1 | 7.85% | 3.93% | 3.45% | 2.19% | 5.03% | 3.45% | 9.63% | 4.08% | 4.53% | 4.88% | 4.27% | 3.99% | 4.2% | 5.14% | 8.86% | 5.61% | 6.44% | 5.93% | 12.1% | 8.02%
2 | C[C@@H](Oc1cc(-n2cnc3ccc(OCC4CCN(C)CC4)cc32)sc1C(N)=O)c1ccccc1Cl | 6.3% | 1.84% | 2.7% | 4.47% | 15.3% | 3.47% | 11.6% | 6.16% | 12% | 7.73% | 12.1% | 5.81% | 12% | 3.88% | 7.13% | 3.5% | 7.56% | 1.81% | -4.06% | 2.64%
